Measurements as given in PubChem BioAssay (Tox21).
Inconclusive results are not listed. Calls of active or inactive are those of the source. Unless noted, calls come from the whole dose curve; as a rule, active = well fitted curve in the direction sought with a large enough effect in the repeat runs; inconclusive = weak or mixed curves; inactive = no such curve, though single readings can be large; an effect the other way counts as inactive or inconclusive.

What was measured:
[1] = qHTS assay to identify small molecule antagonists of the vitamin D receptor (VDR) signaling pathway - cell viability counter screen (AID 743225); note: % is set by controls: 0 for no effect and ±100 for the full control effect; nearly all actives have a fitted effect of over 50% in size
In short: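 Read-out: CellTiter-Glo luminescence measured 30 min after reagent addition at room temperature. Cells were VDR-bla HEK 293T exposed 16 h at 37C, 5% CO2, to compound with 3 nM final calcitriol agonist.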

[2] = qHTS assay to identify small molecule agonists of the NFkB signaling pathway - cell viability counter screen (AID 1159515; calls by dose curve; note: series mostly up to about 61 µM; % is set by controls: 0 for no effect and ±100 for the full control effect; nearly all actives have a fitted effect of over 55% in size)
In short: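 Counter screen run alongside the NFkB-bla agonist assay: ME-180 reporter cells exposed to compounds for 5 hr, then lysed with CellTiter-Glo in the same wells. Luminescence, read after 30 min, reflects viable cells.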

[3] = qHTS assay to identify small molecule agonists of the endoplasmic reticulum stress response signaling pathway (AID 1159516; active = well fitted activation curve with a large enough effect in the signal ratio in the repeat runs, not every such curve was filed as active; the % refers to the signal ratio; note: % is set by controls: 0 for no effect and ±100 for the full control effect)
In short: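 For this screen, HeLa cells stably carrying beta-lactamase under the ER stress response element received test compounds, positive controls or DMSO for 5 hr at 37 C; B/G FRET substrate was then added and dual-wavelength emission recorded.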

[4] = qHTS assay to identify small molecule agonists of the endoplasmic reticulum stress response signaling pathway - cell viability counter screen (AID 1159517; calls by dose curve; note: series mostly up to about 61 µM; % is set by controls: 0 for no effect and ±100 for the full control effect; nearly all actives have a fitted effect of over 50% in size)
In short: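 Steps: seed 1,500 ESRE-bla HeLa cells per well; incubate overnight at 37 C, 5% CO2; add compounds in DMSO for 5 hr; run FRET substrate 2 hr RT; add CellTiter-Glo, wait 30 min, read luminescence.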

[5] = target: Nuclear receptor ROR-gamma (Homo sapiens) (UniProt P51449); test: qHTS assay to identify small molecule antagonists of the retinoid-related orphan receptor gamma (ROR-gamma) signaling pathway (AID 1159521; note: nearly all actives have a fitted effect of over 50% in size; note: potency is the fitted concentration of half-maximal effect)
In short: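 CHO Tet-on RORγ, RORE-luc reporter. Cpd 2 h pre-incubation, then dox hyclate 1 uM final, 16 h, 37 C/5% CO2. ONE-Glo luminescence; decrease = antagonist.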

[6] = qHTS assay to identify small molecule agonists of the AP-1 signaling pathway - cell viability counter screen (AID 1159525; calls by dose curve; note: nearly all actives have a fitted effect of over 55% in size)
In short: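 Same-well cytotoxicity counter screen of the Tox21 10K library in ME-180 cells. The readout is ATP-dependent luminescence after 5 h compound treatment. Data are normalised to DMSO and tetra n-octyl ammonium bromide controls.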

[7] = qHTS assay to identify small molecule agonists of the AP-1 signaling pathway (AID 1159526; calls by dose curve; note: % is set by controls: 0 for no effect and ±100 for the full control effect)
[8] = qHTS assay to identify small molecule agonists of the RXR signaling pathway - cell viability counter screen (AID 1159529); note: series mostly up to about 77 µM; % is set by controls: 0 for no effect and ±100 for the full control effect; nearly all actives have a fitted effect of over 50% in size
In short: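 HEK 293T RXRa-bla cells, 2% CS-FBS; 5 h settle; cpd 16 h 37 C, 5% CO2; CellTiter-Glo 30 min RT, luminescence. Tetraoctyl ammonium bromide as positive control.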

[9] = qHTS assay to identify small molecule antagonists of the retinoid acid receptor (RAR) signaling pathway - cell viability counter screen (AID 1159551); note: nearly all actives have a fitted effect of over 35% in size; note: potency is the fitted concentration of half-maximal effect
In short: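 Measured by luminescent ATP detection, viability reflects C3RL4 cells treated 6 h at 37 C with test chemicals in the presence of 1 uM (final) retinol.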

[10] = qHTS assay to identify small molecule antagonists of the retinoic acid receptor (RAR) signaling pathway (AID 1159552)
In short: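 Cells of the C3RL4 line were seeded, incubated overnight, then dosed with compounds in DMSO followed immediately by retinol (1 uM final). Six hours later luciferase detection reagent went in; signal was measured after 30 min at RT.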

[11] = qHTS assay to identify small molecule antagonists of the retinoid-related orphan receptor gamma (ROR-gamma) signaling pathway - cell viability counter screen (AID 1159520); note: nearly all actives have a fitted effect of over 50% in size; note: potency is the fitted concentration of half-maximal effect
In short: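 Tet-on ROR gamma CHO cells were given compounds for 2 hr, then doxycycline hyclate at 1 uM final, and incubated 16 hr at 37 C. Viability was measured as ATP content by CellTiter-Glo luminescence.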

[12] = qHTS assay to identify small molecule antagonists of the estrogen related receptor (ERR) signaling pathway - cell viability counter screen (AID 1224818); note: series mostly up to about 46 µM; % is set by controls: 0 for no effect and ±100 for the full control effect
In short: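 Compounds dissolved in DMSO were applied to ERR cells seeded at 2,000 per well 6 h earlier. Cell viability followed 17.5 h later via 30-min CellTiter-Fluor fluorescence.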

[13] = qHTS assay to identify small molecule antagonists of the estrogen related receptor signaling pathway with the pleiotropic PPARgamma coactivator (PGC) cell viability counter screen (AID 1224822; note: series mostly up to about 46 µM; % is set by controls: 0 for no effect and ±100 for the full control effect)
In short: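 Counter screen for cell viability: PGC/ERR cells, 6 h pre-incubation after plating, 17.5 h compound exposure at 37 C, fluorescence from CellTiter-Fluor after 30 min.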

[14] = qHTS assay to identify small molecule antagonists of the estrogen related receptor (ERR) signaling pathway from Tox21 library - cell viability counter screen (AID 1224834); note: nearly all actives have a fitted effect of over 30% in size; note: potency is the fitted concentration of half-maximal effect
In short: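 Seeded ERR cells were rested 6 h at 37 C/5% CO2 before compounds, positive and negative controls or DMSO were added. Incubation continued for 17.5 h, and viability was then quantified by CellTiter-Fluor fluorescence.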

[15] = qHTS assay to identify small molecule agonists of the retinoic acid receptor (RAR) signaling pathway (AID 1159553); note: % is set by controls: 0 for no effect and ±100 for the full control effect
In short: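 6 hr compound exposure (DMSO vehicle) of overnight-plated C3RL4 RARE-luc cells at 37 C; luminescence quantified after 30 min RT with luciferase reagent.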

[16] = target: Retinoic acid receptor RXR-alpha (Homo sapiens) (UniProt P19793); test: qHTS assay to identify small molecule agonists of the RXR signaling pathway (AID 1159527; calls by dose curve; note: % is set by controls: 0 for no effect and ±100 for the full control effect; nearly all actives have a fitted effect of over 35% in size)
Chain of Retinoic acid receptor RXR-alpha (Homo sapiens) (P19793 whole entry, looked up): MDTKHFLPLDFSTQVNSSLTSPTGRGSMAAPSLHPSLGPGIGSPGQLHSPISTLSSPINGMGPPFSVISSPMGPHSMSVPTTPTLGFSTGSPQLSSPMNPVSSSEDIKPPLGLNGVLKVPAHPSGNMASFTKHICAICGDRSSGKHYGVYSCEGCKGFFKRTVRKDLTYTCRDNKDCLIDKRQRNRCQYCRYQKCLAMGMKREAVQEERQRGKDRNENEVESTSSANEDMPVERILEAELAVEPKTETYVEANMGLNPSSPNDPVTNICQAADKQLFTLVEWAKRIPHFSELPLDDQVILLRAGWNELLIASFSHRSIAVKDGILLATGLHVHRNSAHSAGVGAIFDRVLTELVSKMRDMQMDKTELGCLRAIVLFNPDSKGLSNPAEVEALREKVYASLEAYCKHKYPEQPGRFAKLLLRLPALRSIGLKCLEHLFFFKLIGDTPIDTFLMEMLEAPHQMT
In short: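 Read-out: beta-lactamase FRET ratio (405 nm excitation, 460 and 530 nm emission) after 2 hr substrate loading at room temperature. Cells were RXR-alpha-UAS-bla HEK 293T treated with compounds for 16 hr in 2% charcoal-stripped FBS medium.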

COc1ccc(C(=O)c2ccc(OC)cc2O)c(O)c1
inactive: Potency [1] | Potency [2] | Potency [3] | Potency [4] | Potency [5] | Potency [6] | Potency [7] | Potency [8] | Potency [9] | Potency [10]

CCCNCC(O)COc1ccccc1C(=O)CCc1ccccc1 (centres undefined)
inactive: Potency [1] | Potency [2] | Potency [3] | Potency [4] | Potency [11] | Potency [6] | Potency [9] | outcome [12] | outcome [13]

Cc1cc(N)c2cc(NC(=O)Nc3ccc4nc(C)cc(N)c4c3)ccc2n1
inactive: Potency [2] | Potency [3] | Potency [4] | Potency [11] | Potency [8] | Potency [9] | Potency [10] | Potency [14]

CCCCCC[C@@H](O)C/C=C\CCCCCCCC(=O)OC
inactive: Potency [1] | Potency [2] | Potency [3] | Potency [4] | Potency [11] | Potency [6] | Potency [8] | Potency [9] | Potency [10] | Potency [14]

CC(=O)OC[C@H]1O[C@@H](n2ncc(=O)[nH]c2=O)[C@H](OC(C)=O)[C@@H]1OC(C)=O
inactive: Potency [1] | Potency [2] | Potency [3] | Potency [4] | Potency [6] | Potency [7] | Potency [8] | Potency [9] | Potency [10] | Potency [14]
active: Potency [5] 1.5 µM

CC(C)Nc1ccc(NC(C)C)c2c1C(=O)c1ccccc1C2=O
inactive: Potency [1] | Potency [2] | Potency [4] | Potency [6] | Potency [15]
active: Potency [11] 28.4 µM | Potency [5] 25.3 µM | Potency [9] 25.3 µM | Potency [14] 20.1 µM

OCCNCc1ccccc1
inactive: Potency [1] | Potency [2] | Potency [3] | Potency [4] | Potency [5] | Potency [6] | Potency [7] | Potency [16] | Potency [8] | Potency [9] | Potency [10] | Potency [15] | Potency [14]

CNCCCCOc1ccccc1Cc1ccccc1
inactive: Potency [2] | Potency [3] | Potency [4] | Potency [11] | Potency [6] | Potency [8] | Potency [9]

O=C(c1ccc(F)cc1)C1CCN(CCn2c(=S)[nH]c3ccccc3c2=O)CC1
inactive: Potency [1] | Potency [2] | Potency [3] | Potency [4] | Potency [11] | Potency [6] | Potency [8] | Potency [10]
active: Potency [14] 29.8 µM

Cc1[nH]c(C)c(Cl)c(=O)c1Cl
inactive: Potency [1] | Potency [2] | Potency [4] | activity, negative = cytotoxicity [11] 3.57% [at 19 µM] | activity change, negative = inhibition [5] -2.21% [at 19 µM] | activation [7] -0.748% [at 15.8 µM] | activation [16] 5.66% [at 15.8 µM] | activity change, negative = cytotoxicity [8] 7.97% [at 15.8 µM] | activity change, negative = cytotoxicity [9] -2.2% [at 19 µM] | activity, negative = inhibition [10] 3.44% [at 19 µM] | Potency [15] | viability change, negative = cytotoxic [14] 0.386% [at 19 µM]

CCOC(=O)C(O)c1ccccc1 (centres undefined)
inactive: Potency [1] | Potency [2] | Potency [4] | Potency [11] | Potency [5] | Potency [7] | Potency [16] | Potency [9] | Potency [10] | Potency [15] | Potency [14]
